# Laboratory results published in PubChem BioAssay AID489025 (Southern Research Specialized Biocontainment Screening …, 2010).
# Screen size: about 2,300 compounds; about 790 (34%) were called active. The rule behind the calls is not given here. The list shows a part of the results. Results with a measured potency or affinity are listed apart.
# Test: THP-1 cell cytotoxicity, dose response, cytotoxicity control for non-replicating M. tuberculosis project (AID 489025)
# Details: THP-1 cell viability; series mostly up to 40 µM
row,SMILES,outcome
1,Cc1cccc(NC(=O)CCSc2nnc(Cc3ccccc3)o2)c1,inactive
2,CCN1C(=O)CC(N2CCC(c3nc4ccccc4[nH]3)CC2)C1=O (configuration not stated),inactive
3,CCOC(=O)C(=CNNc1cccc(Cl)c1)C(=O)OCC,inactive
4,Cc1ccc2[nH]c3c(c2c1)CCCC3NCCO (configuration not stated),inactive
5,Cc1ccc2c(c1)c1c3n2CCN=C3CCC1,inactive
6,COc1ccc(C2(O)CCN(CCCCOc3ccccc3)CC2)cc1,inactive
7,OCC1(CCOc2ccccc2)CCN(Cc2cc(Cl)ccc2O)CC1,inactive
8,COc1cc(NCCC(=O)c2cccs2)c(OC)cc1Cl,inactive
9,Cc1cc(=O)n2cccc(O)c2n1,inactive
10,CC(C)(C)c1ccc(NC(=O)COc2ccc(-n3ccnc3)cc2)cc1,inactive
11,Clc1ccc(SCCCCn2ccnc2)cc1,inactive
12,O=C(O)c1ccc(NS(=O)(=O)/C=C/c2ccccc2)cc1O,inactive
13,Cc1cc(C)cc(NC(=O)COC(=O)CC2CCCC2)c1,inactive
14,O=C(COc1ccc(Nc2ccccc2)cc1)OCC(=O)N1CCCCC1,inactive
15,COc1cccc(CC2(CO)CCCN(Cc3sc(N4CCCC4)nc3Cl)C2)c1 (configuration not stated),inactive
16,O=C(COc1ccc(Cl)cc1)Nc1ccc(Cl)cn1,inactive
17,CCCc1nnc(-c2ccc(OC)cc2)o1,inactive
18,c1ccc(-c2n[nH]c(-c3ccccn3)n2)nc1,inactive
19,O=C(COc1ccc(Cl)cc1)Nc1ccccc1Cl,inactive
20,CC(C)(C)OC(=O)NCCc1nnc(S(=O)(=O)Cc2ccc(Cl)cc2Cl)o1,inactive
21,OCC#CCSc1nnc(-c2ccc(Br)cc2)o1,inactive
22,Cc1cccc(NCc2nnc(-c3ccccc3)o2)c1C,inactive
23,CCOc1ccc(-c2ccc(SCC)nn2)cc1,inactive
24,O=C(CCSc1ccccn1)c1ccccc1,inactive
25,O=C(NC1CCCC1)c1nc2c(nnn2Cc2cccc(Cl)c2)c(=O)[nH]1,inactive
26,CC(C)(C)c1ccc(OCCC(=O)OCC(=O)NC2CCCCC2)cc1,inactive

row,SMILES,outcome
1,N#Cc1nc(-c2cccs2)oc1NCCc1ccccc1,inactive
2,CC(C)(C)c1ccc(-c2nc(C#N)c(NCCCn3ccnc3)o2)cc1,inactive
3,CCOCCOC(=O)COc1ccc2c(-c3ccccc3)cc(=O)oc2c1,inactive
4,CCc1nnc(NC(=O)CN2CCN(Cc3ccc(F)cc3)CC2)s1,inactive
5,Cc1ccc2nc(NC(=O)COC(=O)c3ccc(Br)o3)sc2c1,inactive
6,CC1CCN(C(=O)COC(=O)CCc2c[nH]c3ccccc23)CC1,inactive
7,O=C1/C(=C/c2cccs2)COc2ccccc21,inactive
8,COc1ccc2c3c(cccc13)OCC2=O,inactive
9,O=C(c1ccco1)N1CCN(c2ccc(F)cc2)CC1,inactive
10,O=S(=O)(NCc1cccnc1)c1ccc(Cl)c(Cl)c1Cl,inactive
11,Cc1cc(C=C2C(=O)NC(=S)NC2=O)c(C)n1C1CCCC1,inactive
12,CCCn1nnnc1NCc1ccc(CC)cc1,inactive
13,CCCCCCCC(=O)N/N=C(/C)c1c(O)cc(C)oc1=O,inactive
14,CCc1ccc(/C=N/NC(=O)c2ccccn2)cc1,inactive
15,Cc1ccc(-c2noc(CCCC(=O)Nc3cccnc3)n2)cc1,inactive
16,O=C(N/N=C/C=C/c1ccccc1)c1ccccn1,inactive
17,Cc1ccc(NCCC(=O)c2cccs2)cc1,inactive
18,CCCCCCCC(=O)NNC(=O)c1ccc(F)cc1,inactive
19,CCCCn1nnc(NC(=O)COc2ccc(Cl)c(C)c2)n1,inactive
20,CCCOC(=O)c1ccc(NC(=O)c2ccccc2OC)cc1,inactive
21,CN1CCC(O)(c2ccc(Cl)cc2)C(C(=O)c2ccc(Cl)cc2)C1 (configuration not stated),inactive
22,CCN(CC)S(=O)(=O)c1ccc(C(=O)OCn2nnc3ccccc3c2=O)cc1,inactive
23,C/C(=N\NC(=O)c1ccco1)c1cc(Cl)sc1Cl,inactive
24,C=C1Cn2c(nnc2-c2ccc(Cl)cc2)S1,inactive
25,Cc1ccc2nc(C)c3c(c2c1)COC3,inactive
26,O=C(OCn1nnc2ccccc2c1=O)C1CCCCC1,inactive

row,SMILES,outcome
1,O=C(COc1ccccc1)NC1CCCCC1,inactive
2,CCOC(=O)COc1ccc2c(c1)C(=O)CC1(CCCCC1)O2,inactive
3,CCOc1ccc(NC(=O)CCNC(=O)c2ccc(Br)cc2)cc1,inactive
4,O=C(c1ccc(-c2ccc([N+](=O)[O-])cc2)o1)N1CCN(S(=O)(=O)c2cccs2)CC1,inactive
5,CC1CCN(C(=O)c2ccc(-c3ccccc3Cl)o2)CC1,inactive
6,O=C(COc1cccc2ccccc12)Nc1nc2ccccc2[nH]1,inactive
7,CCCN(Cc1nnc(-c2ccccc2Cl)o1)C(=O)c1cc([N+](=O)[O-])cc([N+](=O)[O-])c1,inactive
8,Cc1ccc(OCC(=O)Nc2ccc([N+](=O)[O-])cc2)cc1,inactive
9,COc1ccc(CCOC(=O)c2ccc(N)c([N+](=O)[O-])c2)cc1,inactive
10,COc1ccc(C(=O)COC(=O)COc2ccc(C)c(C)c2)cc1,inactive
11,CC(C)CN(Cc1c(O)ccc2ccccc12)CC(C)C,inactive
12,Cn1c(=O)c2c(=O)cc(NNC(=O)CC#N)[nH]c2n(C)c1=O,inactive
13,O=C(C/C=N\OCc1ccc([N+](=O)[O-])cc1)Nc1ccccc1,inactive
14,CN(CC(=O)Nc1ccc(Cl)cc1)C1CCCCC1,inactive
15,Cc1ccc(CO/N=C/c2c(O)cc(C)oc2=O)cc1,inactive
16,Cc1cc(C)n2nc(S(=O)(=O)Nc3c(Cl)cccc3Cl)nc2n1,inactive
17,CS(=O)(=O)Nc1cccc2cccnc12,inactive
18,CCSc1nc(O)c(C2OC(=O)c3c2ccc(OC)c3OC)c(=O)n1-c1ccccc1 (configuration not stated),inactive
19,COc1cc(C=O)ccc1OCCCCOc1ccccc1[N+](=O)[O-],inactive
20,COc1cc(/C=C/c2ccc3c([N+](=O)[O-])cccc3n2)ccc1OCC(=O)O,inactive
21,C=CCN(CC=C)CC(=O)Nc1ccc(S(N)(=O)=O)cc1,inactive
22,O=C(OCc1ccc([N+](=O)[O-])cc1)c1ccc2ccccc2n1,inactive
23,N#CC(C(=O)Nc1ccccc1)=C1Nc2ccccc2N1,inactive
24,CSCCC(=O)N1CCCC(CNC(=O)c2ccc(-c3ccccc3)cc2)C1 (configuration not stated),inactive
25,Cc1[nH]n(S(=O)(=O)Cc2ccccc2)c(=O)c1N=Nc1ccccc1Cl,inactive
26,O=C(NN=C(Cc1ccccc1)Cc1ccccc1)c1ccncc1,inactive

row,SMILES,outcome
1,O=C(N/N=C/C=C/c1ccccc1)c1ccncc1,inactive
2,CN1/C(=C\C=N\NC(=O)c2cccnc2)C(C)(C)c2ccccc21,inactive
3,CCOC(=O)N1CCC(NC(=O)C2CCN(c3nc(-c4ccc(OC)cc4)no3)CC2)CC1,inactive
4,CCOC(=O)C1CCCN(Cc2nc(Cc3ccccc3Cl)no2)C1 (configuration not stated),inactive
5,CCCNC(=O)OCC12CC3CC(CC(C3)C1)C2,inactive
6,O=C(CCCOc1ccccc1)OCn1nnc2ccccc2c1=O,inactive
7,COc1ccccc1N1CCN(C(=O)CCn2c(=O)[nH]c3ccsc3c2=O)CC1,inactive
8,Cc1ccc(C(=O)COC(=O)c2cccs2)cc1,inactive
9,Cc1ccc(C(=O)CCC2CCCC2=O)cc1 (configuration not stated),inactive
10,COc1ccc(-c2[nH]ncc2CN2CCCCCCC2)c(OC)c1,inactive
11,O=C(Nc1ccc(F)cc1F)c1cc2ccccc2oc1=O,inactive
12,CC(C)Cc1cc(C(=O)Nc2ccc(F)cc2F)no1,inactive
13,O=C(COc1ccc(-c2ccccc2)cc1)Nc1cccnc1,inactive
14,CCCNC(=O)NC(=O)COc1ccc(-c2ccc(C#N)cc2)cc1,inactive
15,O=C(NC(=S)Nc1ccc(F)cc1)C1CCCCC1,inactive
16,CN(/N=C/c1ccc([N+](=O)[O-])o1)c1ccccc1,inactive
17,CC1=CN2C(=N)/C(=C/c3ccc([N+](=O)[O-])o3)C(=O)N=C2S1,inactive
18,CC(C)[C@H](NC(=O)c1ccc(Br)cc1)C(=O)NC1CCCCC1,inactive
19,c1ccc(Nc2nc(-c3ccccn3)cs2)cc1,inactive
20,COc1ccc(CCNc2nc(-c3ccccn3)cs2)cc1OC,inactive
21,CN1CCN(c2cc3c(cc2F)c(=O)c(C(=O)O)cn3CCF)CC1,inactive
22,S=C1NC2(CCCC2)N=C1c1ccccc1,inactive
23,CCOC(=O)c1csc(-c2snnc2C)n1,inactive
24,COc1ccc(COC(=O)CCNC(=O)c2ccc(Cl)cc2)cc1,inactive
25,COC(=O)COc1cccc(NC(=O)c2ccc(Cl)cc2)c1,inactive
26,CNC(=O)COC(=O)c1ccc(-c2nc3ccccc3s2)s1,inactive

row,SMILES,outcome
1,CC(C)N1CCc2c(sc(NC(=O)CCS(=O)(=O)c3ccccc3)c2C#N)C1,inactive
2,O=C(COc1ccc2ccccc2c1)NNC(=O)c1cccs1,inactive
3,Clc1cccc(CNCCNCc2cccc(Cl)c2)c1,inactive
4,Cc1cc(Cl)ccc1OCCCC(=O)NO,inactive
5,CC(Cc1cccs1)NC(=O)c1cccc(Cl)c1 (configuration not stated),inactive
6,Cc1ccc(NC(=O)COc2ccc3c(c2)CCC3)nc1,inactive
7,CCOC(=O)COc1cc(O)c2c(=O)cc(-c3ccccc3)oc2c1,inactive
8,COc1ccc(N2C(=O)C(F)(F)C2c2cccc(F)c2)cc1 (configuration not stated),inactive
9,NC(=O)N/N=C\c1cc(Br)ccc1O,inactive
10,COC(=O)COc1cccc(/C=N/NC(=O)CCSc2ccccc2)c1,inactive
11,COCCNC(=O)CC(=O)N/N=C/c1cccc(C(=O)OC)c1,inactive
12,Cc1cc(C(=O)N/N=C/c2cccc(Cl)c2Cl)no1,inactive
13,Clc1ccccc1CSc1nnc([C@@H]2CCCN2)o1,inactive
14,O=C(COC(=O)CCc1c[nH]c2ccccc12)Nc1ccc([N+](=O)[O-])cc1,inactive
15,CC1N(C)c2cccc3cccc(c23)N1C,inactive
16,COC(=O)c1cccc(COC(=O)c2cc3ccccc3oc2=O)c1,inactive
17,Cc1cc(Cl)ccc1NNC(=O)c1c(C)noc1C,inactive
18,O=C(NN=C1C2CC3CC1CC(Cl)(C3)C2)c1cccs1,inactive
19,O=C(NNc1nc2ccccc2s1)Nc1ccc(F)cc1,inactive
20,O=[N+]([O-])c1cc(N=Nc2ccc3ccccc3c2)ccc1O,inactive
21,O=C(N/N=C/C=C/c1ccccc1[N+](=O)[O-])c1ccncc1,inactive
22,O=C(COc1ccccc1)NNc1nc2ccccc2s1,inactive
23,Clc1cccc(/C=N\Nc2nccs2)c1,inactive
